From PubChem BioAssay
PostGolgi yeast = growth inhibition of a yeast mutant, post-Golgi transport screen. post-Golgi transport phenotypic cell assay. inhibition, % at 10 µM. 98,000 tested, 0.9% active. AID 739;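 note: yeast cells grown in 1536-well plates; yeast grown about 18 h at 30C before absorbance read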
CYP2C19 act = increases human CYP2C19 enzyme activity. P33261. recombinant CYP2C19, luciferin-H EGE luminescence; hits give high values; 0 = fully inhibited enzyme, 1 = untreated enzyme. activation factor at 5 µM. 96,000 tested, under 10 active;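 active = activation factor of at least 2 at 5 µM in the primary screen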
PostGolgi ctrl = growth of the yeast control strain, post-Golgi counter-screen. efflux-deficient yeast background strain, growth absorbance A615, 16 h. 98,000 tested, 5% active. AID 738. inhibition, % at 10 µM
CYP2C9 act = increases human cytochrome P450 2C9 activity | 96,000 tested, 1.4% active | P11712 | recombinant CYP2C9, luciferin-H conversion, luminescence; hits give high values; factor 1 = untreated enzyme, 0 = blocked | activation factor at 5 µM | AID 1024;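 active = activation factor of 2 or more for CYP2C9 at a 5 µM dose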
Target sequence (P11712 whole entry, looked up): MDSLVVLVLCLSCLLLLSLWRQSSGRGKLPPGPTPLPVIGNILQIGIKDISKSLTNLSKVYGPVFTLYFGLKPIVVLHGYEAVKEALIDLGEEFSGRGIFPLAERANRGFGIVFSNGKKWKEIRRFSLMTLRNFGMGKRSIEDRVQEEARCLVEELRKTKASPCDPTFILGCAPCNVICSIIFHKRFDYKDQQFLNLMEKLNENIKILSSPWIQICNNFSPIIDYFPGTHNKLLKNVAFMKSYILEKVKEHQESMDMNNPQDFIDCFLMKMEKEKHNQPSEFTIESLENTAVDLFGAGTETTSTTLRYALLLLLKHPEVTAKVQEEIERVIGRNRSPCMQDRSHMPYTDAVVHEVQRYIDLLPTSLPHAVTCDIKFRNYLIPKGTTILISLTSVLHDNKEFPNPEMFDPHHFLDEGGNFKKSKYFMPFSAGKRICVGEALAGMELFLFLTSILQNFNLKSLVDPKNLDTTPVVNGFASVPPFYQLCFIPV
CYP2C19 inh = blocks human cytochrome P450 2C19 | P33261 | CYP2C19 Supersomes, luciferin-H EGE luminescence, 30 min | inhibition, % at 5 µM | 96,000 tested, 21% active;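 active = CYP2C19 inhibition above a set limit at 5 µM in the primary screen, cut at about 50% in these data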
CYP2C9 inh = human CYP2C9 inhibition; P11712; CYP2C9 Supersomes, luciferin-H conversion, luminescence; inhibition, % at 5 µM; 96,000 tested, 20% active;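 active = blocking of liver enzyme CYP2C9 beyond about 50% at 5 µM, limit read from the data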
A number is an active result; – = inactive; · = no result shown. Sampled rows, rich in hits. Any-hit rate of the full collection: about 32%. Cut-off read from the data, not from the text of the source, unless noted: active = inhibition above about 30%; inactive = the rest.

SMILES | PostGolgi yeast | CYP2C19 act | PostGolgi ctrl | CYP2C9 act | CYP2C19 inh | CYP2C9 inh
CCn1c(-c2ccccc2)ccc(C#N)c1=O | – | – | – | – | – | –
O=C(NC1CCCC1)c1noc2c1CCCCC2 | – | – | – | – | – | –
CCCCCC1CC(=O)N(Cc2ccc(Cl)cc2)C(=O)N1 (stereo not given) | – | – | – | – | – | –
O=C1Nc2ccccc2C1(O)Cc1ccncc1 (stereo not given) | – | – | – | – | – | –
C#CCn1c(=NC(=O)c2cccs2)sc2cccc(OCC)c21 | – | – | – | – | – | 68
Cc1ccccc1NC(=O)c1cccc(N2C(=O)C3C4CCC(C4)C3C2=O)c1 (stereo not given) | – | – | – | – | – | 56.6
CCc1nnc(NC(=O)CSc2nnc(CSc3nc(C)cc(C)n3)n2C)s1 | – | – | – | – | – | –
CCCN(CCC)C(=O)CSc1nc2ccccc2c(=O)n1C1CCCC1 | – | – | – | – | – | 65
O=c1ccc(NS(=O)(=O)c2ccccc2)cn1Cc1ccc(Cl)c(Cl)c1 | – | – | – | – | 98 | 79
CCOc1ccc2nc(SC(C)C(N)=O)[nH]c2c1 (stereo not given) | – | – | – | – | – | –
O=[N+]([O-])c1cc([N+](=O)[O-])c(N2CCCCCC2)cc1NCCO | – | – | – | – | – | 70
CCCSc1nnc2nc3c(nn12)c1ccccc1n3C | – | – | – | – | – | –
Cc1cc2c(cc1C)CSC(c1ccccc1OC(=O)C(C)(C)C)SC2 | – | – | – | – | – | 52
CCOC(=O)c1sc(NC(=O)C(CC)OC(=O)C(CC(C)C)NC(=O)c2ccccc2)nc1C (stereo not given) | – | – | – | – | 54.8 | –
COc1ccc(C(=O)CSc2n[nH]c(-c3ccco3)n2)cc1 | – | – | – | – | – | –
Cc1ccccc1NC(=O)NCCN1C(=O)C2C3C=CC(C3)C2C1=O (stereo not given) | – | – | – | – | 50.2 | –
Cc1cc(C)c2nc(SCC(=O)Nc3ccc(S(=O)(=O)N4CCCC4)cc3)c(C)cc2c1 | – | – | – | – | – | 88
CCOc1ccc(C2CC(c3cccc(C)c3)n3ncnc3N2)cc1 (stereo not given) | – | – | – | – | 85 | 54
Cn1c(SCC(=O)O)nc2ccccc2c1=O | – | – | – | – | – | –
Cc1ccc2c(c1)c1c(n2CC(O)CN2C(=O)CNC2=O)C(=O)CCC1 (stereo not given) | – | – | – | – | – | –
CC(=O)NCCC(=O)Nc1sc2c(c1-c1nc3ccccc3[nH]1)CCCC2 | – | – | – | – | – | 61.1
CN1CCCc2cc3c(C(F)(F)F)cc(=O)oc3nc21 | – | – | – | – | – | –
COc1ccc(NC(=O)C(=O)NCCN2CCN(C(=O)C(c3ccccc3)c3ccccc3)CC2)cc1 | – | – | – | – | – | –
Cc1cc(C(=O)CN2C(=O)NC3(CCCc4ccccc43)C2=O)c(C)n1Cc1ccco1 (stereo not given) | – | – | – | – | – | 73.9
CN(C)c1ccc(C(c2nnnn2C(C)(C)C)N2CCc3ccccc3C2)cc1 (stereo not given) | – | – | – | – | 58 | –
SMILES | PostGolgi yeast | CYP2C19 act | PostGolgi ctrl | CYP2C9 act | CYP2C19 inh | CYP2C9 inh
Cc1ccc(-n2nnnc2SCc2ccccn2)cc1C | – | – | – | – | 57 | –
Cc1ccc(CCN2C(=O)CCC2(C)C(=O)NCc2cccnc2)cc1 (stereo not given) | – | – | – | – | – | –
Cc1ccn2c(NC3CCCCC3)c(C)nc2c1 | – | – | – | – | – | –
COc1cc(C2c3c(n[nH]c3C)C(=O)N2c2ccc(C)cc2)ccc1O (stereo not given) | – | – | – | – | – | –
CCOC(=O)C1CCCN(S(=O)(=O)c2ccc(OC)cc2)C1 (stereo not given) | – | – | – | 2.4 | 96 | –
CC(=O)C1=C(O)C(=O)N(c2nnn(C)n2)C1c1cccs1 (stereo not given) | – | – | – | – | – | –
COC(=O)C1CCN(C(=O)c2cc3ccccc3oc2=O)CC1 | – | – | – | 2.2 | 56 | –
Cc1cccc(NC(=O)NCCN2C(=O)C3C4C=CC(C4)C3C2=O)c1 (stereo not given) | – | – | – | – | 79.6 | –
CCC(C)(C)c1nnc(NC(=O)c2ccc([N+](=O)[O-])cc2)s1 | – | – | – | – | – | –
Cc1cccc(-c2nnc3sc(-c4ccccc4C)nn23)c1 | – | – | 64 | – | 89 | 81
CCC(C)c1ccc(NC(=O)C2CCCN(c3ncccn3)C2)cc1 (stereo not given) | – | – | – | – | – | –
CCn1cc(Br)c(C(=O)Nc2ccc(C(=O)OC(C)C)cc2)n1 | – | – | – | – | 75 | –
COC(=O)c1ccccc1NC(=O)c1cc2n(n1)C(C(F)F)CC(C(F)F)N2 (stereo not given) | – | – | – | – | – | –
COc1cc(-n2nc(C)c3c2OC(N)=C(C#N)C3c2ccccc2)c(Cl)c(Br)c1O (stereo not given) | – | – | – | – | 98.7 | 98.9
Cc1ccc2cc(C#N)c(NCc3ccco3)nc2c1 | – | – | – | – | – | –
Cc1ccc(C(=O)NNc2nc3ccccc3nc2C(F)(F)F)cc1 | – | – | – | – | – | –
O=C1c2oc3ccccc3c(=O)c2C(c2cccs2)N1CCCN1CCOCC1 (stereo not given) | – | – | – | – | – | –
Cc1cccc(NC(=O)CCN2CCOCC2)c1 | – | – | – | – | – | –
CCOC(=O)CC(Nc1nc(N2CCOCC2)nc(N2CCOCC2)n1)c1ccccc1Cl (stereo not given) | – | – | – | – | 68 | 53
CCC(SCC(=O)OC)C(=O)Nc1nnc(C(C)C)s1 (stereo not given) | – | – | – | – | – | –
Cc1ccc(CNC(=O)CCOc2ccc(C(C)(C)C)cc2)cc1 | – | – | – | – | – | –
O=C(NCc1cccs1)C1CC(=O)N(c2ccc(F)cc2)C1 (stereo not given) | – | – | – | – | 58.8 | –
O=S(=O)(c1ccc2c(c1)OCCO2)N1CCC(n2nnc3cc(C(F)(F)F)ccc32)CC1 | – | – | – | – | 94 | –
COC(=O)Nc1nc2c(C)cccc2s1 | – | – | – | – | – | –
COc1cccc(-c2csc(N3CCN(Cc4ccccc4)CC3)n2)c1 | – | – | – | – | – | –
SMILES | PostGolgi yeast | CYP2C19 act | PostGolgi ctrl | CYP2C9 act | CYP2C19 inh | CYP2C9 inh
CCOC(=O)N/N=C(\C)c1ccc(Br)cc1 | – | – | – | – | – | –
O=C(O)CCCCNS(=O)(=O)c1ccc(Cl)c(C(F)(F)F)c1 | – | – | – | – | – | –
O=C(C1CC1)N(CCN(Cc1ccccc1)C(=O)C1CC1)Cc1ccccc1 | – | – | – | – | 54 | –
O=C(CNC(=O)c1cccs1)NCCN1CCN(c2ccccc2F)CC1 | – | – | – | – | – | –
CCCc1nc2ccccc2c(=O)n1-c1c(C)n(C)n(-c2ccccc2)c1=O | – | – | – | – | – | –
CC(NC(=O)Nc1ccc(F)cc1F)c1ccncc1 (stereo not given) | – | – | – | – | 80 | –
